In PubChem BioAssay (NCI):
About 79,000 compounds went through this panel and 15% of them were active in at least one assay; those are over-represented in the sample as a whole. No stated cut-off is given here; in the data, active means growth inhibition above about 70%; inactive means the rest.

Legend:
[1] = NCI Yeast Anticancer Drug Screen. Data for the rad50 strain (AID 155);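 further: 0% = growth of vehicle-only cultures of the same strain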; settings: S. cerevisiae rad50 strain growth inhibition; at 50.0 µM; stronger effect = higher value
In short: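 DNA repair mutant yeast, compound exposure, growth read-out; inhibition is taken relative to vehicle.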

[2] = NCI Yeast Anticancer Drug Screen. Data for the mec2-1 strain (AID 157); settings: S. cerevisiae mec2-1 strain, at 50.0 µM, stronger effect = higher value
In short: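 Mutant yeast (mec2-1) grown with compound; growth inhibition relative to vehicle control reported.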

[3] = NCI Yeast Anticancer Drug Screen. Data for the sgs1 mgt1 strain (AID 161);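 further: 0% = growth of cultures given vehicle only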; settings: S. cerevisiae sgs1 mgt1 strain, at 50.0 µM, stronger effect = higher value
In short: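 Growth of a repair-deficient yeast mutant was monitored after compound treatment and expressed as inhibition relative to vehicle-treated cultures.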

[4] = NCI Yeast Anticancer Drug Screen. Data for the cln2 rad14 strain (AID 165);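 further: 0% = growth equal to vehicle treated cultures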; settings: S. cerevisiae cln2 rad14 strain, at 50.0 µM, stronger effect = higher value
In short: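 Readout is yeast growth inhibition versus vehicle-treated controls, using a strain with cln2 and rad14 alterations exposed to compound.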

[5] = NCI Yeast Anticancer Drug Screen. Data for the bub3 strain (AID 167); settings: S. cerevisiae bub3 mutant strain, at 50.0 µM, stronger effect = higher value
In short: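 In this screen, a yeast mutant lacking normal mitotic checkpoint function is challenged with compound. Relative growth versus vehicle gives the inhibition value.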

[6] = NCI Yeast Anticancer Drug Screen. Data for the mlh1 rad18 strain (AID 175); settings: S. cerevisiae mlh1 rad18 strain growth inhibition; at 50.0 µM; stronger effect = higher value
In short: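 Genetically defined yeast (DNA repair-deficient) exposed to compounds; growth inhibition determined relative to vehicle.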

Measured: growth inhibition

O=C(c1ccccc1)c1cccc2c1ccc1ccccc12
inactive: [1] 13.4% | [2] 38.9% | [3] 38.3% | [4] 17% | [5] 23.4% | [6] 32.5%

COC1OC(C(=O)O)C(O)C(O)C1O (configuration not stated)
inactive: [1] 6.75% | [2] -21.1% | [3] -2.6% | [4] -4% | [5] -17.6% | [6] 8.3%

Cc1cc(C)c(C#[N+][O-])c(C)c1C#[N+][O-]
inactive: [1] 5.9% | [2] 8.1% | [3] -5.8% | [4] 13.7% | [5] -1.1% | [6] 15.4%

COC1=CC(=C(C#N)C(=Nc2ccccc2)SC)C=C(OC)C1=O
inactive: [1] 34.1% | [2] 19.1% | [3] 48.9% | [4] 15.3% | [5] 20.6% | [6] 43.6%

CC(=O)N1CCC(=O)c2ccccc21
inactive: [1] 11.3% | [2] 14.3% | [3] -1.8% | [4] 6.1% | [5] -24.3% | [6] -5.35%

Cc1n[nH]c(=O)[nH]c1=O
inactive: [1] -25.2% | [2] -24.8% | [3] -2.7% | [4] 3.45% | [5] -0.85% | [6] 2.55%

NC(=O)C(F)(F)c1ccccc1
inactive: [1] 2.3% | [2] -12.8% | [3] 14.8% | [4] 10.1% | [5] 21.4% | [6] 9.8%

CCCCCOc1nc2c(c(=O)n(C)c(=O)n2C)n1C
inactive: [1] -0.4% | [2] -2.55% | [3] 4.65% | [4] -17.6% | [5] 3.45% | [6] 0.85%

O=[N+]([O-])c1ccc2c(c1)C(O)c1ccccc1-2 (configuration not stated)
inactive: [1] 35.6% | [2] 24.6% | [3] 12.9% | [4] 26.9% | [5] 26.2% | [6] 29.1%

CCCCCCCCCC1=C(C#N)C(=O)OCCN1C
inactive: [1] -12.9% | [2] -2.7% | [3] 0.05% | [4] -22.1% | [5] -11.4% | [6] 3.6%

CCCCOC(=O)CC(C(=O)OCCCC)N1CCNCC1 (configuration not stated)
inactive: [1] -0.05% | [2] -9.95% | [3] -4.15% | [4] -50.6% | [5] -1.2% | [6] -3.1%

CCOC(=O)c1cnc2ccccc2c1OCC
inactive: [1] -5.45% | [2] -12.2% | [3] -6.5% | [4] -43.9% | [5] 2.55% | [6] 0.55%

CCOC(=O)/C(C#N)=C/c1ccccc1F
inactive: [1] 22.9% | [2] 13.5% | [3] 20.4% | [4] 1.4% | [5] 14.8% | [6] 40.8%

CC(=O)OC1C(NC(=O)OCc2ccccc2)CC(NC(=O)OCc2ccccc2)C(O)C1O (configuration not stated)
inactive: [1] 34.4% | [2] -12.5% | [3] 5.4% | [4] -10.1% | [5] -1.9% | [6] 4.9%

Nc1ccc(C(=O)Nc2ccc(C(=O)Nc3ccc4c(O)cc(S(=O)(=O)O)cc4c3)cc2)cc1
inactive: [1] -6.3% | [2] -6.65% | [3] -4.6% | [4] -34.3% | [5] -4.7% | [6] 12.8%

COc1cc(/C=N/NC2=NCCCN2)ccc1O
inactive: [1] 28.7% | [2] 13.2% | [3] 7.75% | [4] -16.2% | [5] 0.7% | [6] 17.4%

O=C(O)/C(=C\c1ccccc1Cl)S(=O)(=O)c1ccccc1
inactive: [1] -25.5% | [2] -6.45% | [3] -12.6% | [4] -0.35% | [5] -16% | [6] 15.1%

C[n+]1ccc(Nc2ccc(NC(=O)c3ccc(N)cc3)cc2)cc1
inactive: [1] 12.9% | [2] 20.4% | [3] 8.6% | [4] -5.05% | [5] 6.25% | [6] 17.4%

Cc1ccsc1S(N)(=O)=O
inactive: [1] -21.1% | [2] -23.1% | [3] -10.6% | [4] -12.2% | [5] 11.4% | [6] -6.75%

CCN(CC)C1Oc2cc3c(cc2C(c2cccc(OC)c2OC)C1C)OCO3 (configuration not stated)
inactive: [1] 28.4% | [2] 28.8% | [3] 46.5% | [4] 41.7% | [5] 41.9% | [6] 63.3%

COc1ccc(-c2c(C#N)c(O)n(NS(=O)(=O)c3ccc(C)cc3)c(=O)c2C#N)cc1
inactive: [1] 12.1% | [2] 37% | [3] 33% | [4] 20.8% | [5] 28.5% | [6] 37.5%

COc1cc(C=O)c(-c2c(C=O)ccc3c2OCO3)c(OC)c1OC
inactive: [1] 24.4% | [2] -1.9% | [3] 30.2% | [4] 18.1% | [5] 26% | [6] -1.5%

COC(=O)C(CCc1ccc([N+](=O)[O-])cc1)(CCc1ccc([N+](=O)[O-])cc1)C(=O)OC
inactive: [1] 19.2% | [2] 3.25% | [3] 4.15% | [4] -17.9% | [5] 24.2% | [6] 34.9%

C=CCC[P+](c1ccccc1)(c1ccccc1)c1ccccc1
inactive: [1] 37.2% | [2] 34.1% | [3] 28.2% | [4] -3.4% | [5] 9.1% | [6] 8.75%

Cc1cc2c(=O)cc(-c3ccc(C(=O)O)cc3)oc2c(C(=O)O)c1C
inactive: [1] 7.1% | [2] 4.3% | [3] 22.8% | [4] 29.8% | [5] 5.7% | [6] 10.5%

Cc1csc2nc(-c3cccs3)nn12
inactive: [1] 0.75% | [2] -15.4% | [3] 7.4% | [4] -1.55% | [5] -7.15% | [6] -9.1%

C=C1C(=O)O[C@@H]2[C@@H]3[C@@H](C)C(=O)C=C[C@]3(C)CC[C@@H]12
inactive: [1] -15.9% | [2] -49.1% | [3] -11.2% | [4] 7.05% | [5] -35.6% | [6] -14.9%

NC(=O)Oc1ccc(Cc2ccccc2)cc1
inactive: [1] -20.7% | [2] -43.2% | [3] -12.6% | [4] -8.95% | [5] -40.4% | [6] -5.05%

O=C(CC(C(=O)c1cccs1)c1cccs1)c1ccccc1Cl (configuration not stated)
inactive: [1] -10% | [2] -27.6% | [3] -12.6% | [4] -11.3% | [5] -3.8% | [6] -8.15%

COc1ccc2oc(C(=O)O)cc2c1
inactive: [1] -4.55% | [2] -3.65% | [3] -9.05% | [4] -25% | [5] -6.6% | [6] 0.6%

CCN(CC)C(=O)CN
inactive: [1] 8.9% | [2] 0.6% | [3] 9.1% | [4] -3.05% | [5] 3.3% | [6] -8.15%

O=S(=O)(Cc1c(Cl)c(Cl)c(Cl)c(Cl)c1Cl)c1ccc(Cl)cc1
inactive: [1] 1.2% | [2] -0.6% | [3] -1.25% | [4] -17.8% | [5] 2.4% | [6] -2.4%

COc1cc2c(cc1OC)C(=O)Cc1ccc3c(c1CN(C)CC2)OCO3
inactive: [1] -19.9% | [2] -42.7% | [3] -21.7% | [4] 2.7% | [5] -40.5% | [6] -17.9%

Cc1cc(C)c(COCc2c(C)cc(C)cc2C)c(C)c1
inactive: [1] 19% | [2] 10.1% | [3] -0.55% | [4] -34.1% | [5] -2% | [6] 12.8%

Cc1c(COC(=O)NC(C)C)c(COC(=O)NC(C)C)c2n1CCS2(=O)=O
inactive: [1] -26.8% | [2] -20.8% | [3] 4.75% | [4] -32.7% | [5] 0.5% | [6] -21.6%

O=C1CCCCC1CN1CCCC1 (configuration not stated)
inactive: [1] -10.4% | [2] -12% | [3] -33.6% | [4] 21.4% | [5] -42.5% | [6] -22.6%

O=c1[nH][nH]c(=O)c2c1nc(SCCc1ccccc1)n2Cc1ccccc1
inactive: [1] 26.4% | [2] 4.55% | [3] 11.7% | [4] 19.4% | [5] 1.8% | [6] 14.8%

Cc1ccc(Cc2nn(C)c(=O)n2-n2cccc2)cc1
inactive: [1] -37.1% | [2] -13.7% | [3] -10% | [4] -1.7% | [5] -19.1% | [6] -7.45%

CC(=O)OC1CCC2(C)C3=C(C(=O)CC2C1(C)C)C1(C)CCC(C(C)CCCC(C)C)C1(C)CC3 (configuration not stated)
inactive: [1] 0.3% | [2] 1.6% | [3] -25.4% | [4] 3.15% | [5] 4.3% | [6] -0.6%

Nc1cc(Cl)nc(N)n1
inactive: [1] -12.2% | [2] -16.4% | [3] 9.9% | [4] 0.1% | [5] -5.4% | [6] 17.6%

Cc1cccc(C(=O)NCC(=O)O)c1
inactive: [1] -13.8% | [2] -3.7% | [3] -9.9% | [4] -85.5% | [5] 4.5% | [6] -9.7%

N=C1C(O)C2(I)c3ccccc3N3C(=N)C(O)C4c5ccccc5N1C4C32 (configuration not stated)
inactive: [1] 5.55% | [2] 2.85% | [3] -38.5% | [4] -5.8% | [5] -29.4% | [6] 8.95%
